An excerpt weighted towards active compounds, which were near 5% of everything screened.
ALR inh = inhibitors of human ALR sulfhydryl oxidase, primary screen, biochemical, H2O2 detection, HRP-luminol luminescence, single point; FAD-linked sulfhydryl oxidase ALR (Homo sapiens), P55789; purified ALR, DTT oxidation; inhibition, % (concentration not given with the values); hit rate 3.8% among 290,000;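 active = mean replicate inhibition above about 79%, with every replicate also reaching it, limit read from the data; inconclusive = only one of the two criteria met; inactive = mean below limit and not every replicate reaching it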
AI-2 QS modul = Vibrio harveyi AI-2 quorum sensing modulators, primary screen, JMH597 strain, luminescence/OD600 ratio | Vibrio harveyi JMH597 AI-2 luminescence/OD600 ratio, 9 h; stronger effect = lower value; strain lacks LuxN and CqsS sensors; 0 = neutral-control median | hit rate 0.4% among 300,000 | activity change, % at 7.5 µM; in the data active = activity change below about -75%, passing the limit was not always enough; inconclusive = no clear call, values can overlap the other calls;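 also: luminescence divided by OD600 gain over 9 h not by final OD600 alone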
CHT allo act = CHT positive allosteric modulators, primary screen, cell-based, membrane potential dye, choline EC20 | hit rate 0.49% among 310,000 | B-score at 10 µM | CHT-expressing cells; stronger effect = higher value; LV-AA mutant CHT in HEK293 cells | High affinity choline transporter 1 (Homo sapiens), Q9GZV3;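 active = initial fluorescence not abnormally high and integrated response B-score, plate-corrected, over 3 SD above library mean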
Target sequence (Q9GZV3 whole entry, looked up): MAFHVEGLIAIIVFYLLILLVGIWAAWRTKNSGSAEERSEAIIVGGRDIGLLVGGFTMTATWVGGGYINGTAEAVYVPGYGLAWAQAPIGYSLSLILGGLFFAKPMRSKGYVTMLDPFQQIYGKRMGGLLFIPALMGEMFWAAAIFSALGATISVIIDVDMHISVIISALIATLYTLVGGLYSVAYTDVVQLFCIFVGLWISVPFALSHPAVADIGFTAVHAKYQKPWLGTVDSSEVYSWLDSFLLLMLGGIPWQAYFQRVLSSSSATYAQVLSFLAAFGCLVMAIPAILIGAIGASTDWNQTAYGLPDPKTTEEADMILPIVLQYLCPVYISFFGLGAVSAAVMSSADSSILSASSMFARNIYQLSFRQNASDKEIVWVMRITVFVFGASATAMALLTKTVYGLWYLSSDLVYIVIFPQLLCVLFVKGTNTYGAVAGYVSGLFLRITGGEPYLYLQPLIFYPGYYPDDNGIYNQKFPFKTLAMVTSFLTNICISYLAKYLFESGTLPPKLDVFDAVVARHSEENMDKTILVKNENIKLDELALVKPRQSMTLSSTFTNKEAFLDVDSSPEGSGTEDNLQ
PREPL inhibitor = PREPL enzyme inhibitors, primary screen, biochemical, fluorescence polarization; recombinant PREPL, fluorescence polarization activity-based probe; hit rate 0.68% among 320,000; inhibition, % at 5.96 µM; in the data active = inhibition above about 43%;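 also: 0% = enzyme with DMSO and 100% = wells lacking enzyme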
CHT inh = inhibitors of human choline transporter CHT; High affinity choline transporter 1 (Homo sapiens), Q9GZV3; CHT-expressing cells, membrane potential dye, choline response; stronger effect = lower value; B-score at 10 µM; hit rate 0.86% among 310,000; AID 488975, 2010;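 active = B-score over 3 SD under the library average, and starting fluorescence ratio not unusually high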;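 also: choline stimulus applied at its EC90 after an EC20 pre-addition; B-score computed on integrated fluorescence ratio after choline addition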
JMH597 growth = Vibrio harveyi growth inhibition, confirmation, counter-screen for AI-2 quorum sensing project, JMH597 strain, OD600 absorbance; growth inhibition, % at 7.5 µM; 9 h; lacks LuxN and CqsS sensors; shares compounds with AI-2 QS modul; hit rate 1% among 750;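 active = every replicate shows growth inhibition above 50%; inconclusive = at least half, but not all, replicates pass that cutoff; inactive = fewer than half of replicates pass it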
BB721 lum counter = luminescence inhibition in constitutive-on V. harveyi, confirmation, counter-screen for LuxS inhibitor project, strain BB721, luminescence readout | Vibrio harveyi BB721 luminescence, 9 h | hit rate 95% among 750 | AID 2727, 2010 | inhibition, % at 7.5 µM | shares compounds with AI-2 QS modul;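 active = inhibition above about 80% in every replicate, not just on average, limit read from the data; inconclusive = at least half of replicates past the limit, but not all; inactive = fewer than half of replicates past the limit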
BB721 growth = growth inhibition of V. harveyi BB721, confirmation, cytotoxicity control for AI-2 quorum sensing inhibitors, strain BB721, absorbance OD600 | shares compounds with AI-2 QS modul | Vibrio harveyi BB721 growth, 9 h | growth inhibition, % at 7.5 µM | hit rate 3% among 750;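 active = every replicate shows growth inhibition above 50%; inconclusive = at least half but not all replicates above 50% inhibition; inactive = under half of replicates above 50% inhibition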
JMH597 AI-2 mod = Vibrio harveyi AI-2 signaling luminescence modulation – JMH597 strain, confirmation; shares compounds with AI-2 QS modul; Vibrio harveyi JMH597 AI-2 quorum sensing luminescence, 9 h; luxN and CqsS knockout, AI-2 only; hit rate 97% among 750; inhibition, % at 7.5 µM;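 active = every replicate shows more than 75% inhibition of signal versus neutral control wells; inconclusive = half to three quarters of replicates exceed 75% inhibition; inactive = fewer than half of replicates exceed 75% inhibition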
* hit, by the source's call.

`CCOC(=O)CNC(=O)c1cccnc1Oc1ccc(Cl)cc1` gave ALR inh -5, AI-2 QS modul 11, CHT allo act inactive, PREPL inhibitor -3 and CHT inh inactive.
For CCCc1nnc(NC(=O)Cn2cnc3ccccc3c2=O)s1 the results were ALR inh -5, AI-2 QS modul -86*, CHT allo act inactive, PREPL inhibitor 11, CHT inh inactive, JMH597 growth 14, BB721 lum counter 96*, BB721 growth 15 and JMH597 AI-2 mod 96*.
For Cc1cccc(C)c1NC(=O)CN(C)C(=O)CCc1nc2sc3c(c2c(=O)[nH]1)CCCC3 the results were ALR inh -5 and PREPL inhibitor 25.
COC(=O)c1cccc(NC(=O)Cn2cnc3ccccc3c2=O)c1 was read as ALR inh 5, AI-2 QS modul -94*, CHT allo act inactive, PREPL inhibitor 3, CHT inh inactive, JMH597 growth 12, BB721 lum counter 99*, BB721 growth 1 and JMH597 AI-2 mod 99*.
Screening CC1(C)SC[C@H](C(=O)Nc2cccc(Cl)c2)N1C=O returned ALR inh 0, AI-2 QS modul -93*, CHT allo act inactive, PREPL inhibitor 4, CHT inh inactive, JMH597 growth -19, BB721 lum counter 98*, BB721 growth -35 and JMH597 AI-2 mod 99*.
`N#Cc1cc(-c2ccc(Cl)cc2)cnc1Sc1ccc(F)cc1` gave ALR inh -3, AI-2 QS modul 10, CHT allo act inactive, PREPL inhibitor -3 and CHT inh inactive.
`CCn1nc(C)cc1C(=O)N(C)C1CCCN(Cc2ccccc2F)C1` (stereo not given) gave ALR inh 5, AI-2 QS modul 20, CHT allo act inactive, PREPL inhibitor -4 and CHT inh inactive.
`CN(C)S(=O)(=O)c1ccc(C(=O)OCn2nnc3ccccc3c2=O)cc1` gave AI-2 QS modul -89*, CHT allo act inactive, PREPL inhibitor -27, CHT inh inactive, JMH597 growth 28, BB721 lum counter 96*, BB721 growth 37 and JMH597 AI-2 mod 97*.
For Cc1nc([N+](=O)[O-])c(C(=O)OCc2ccccc2F)n1C the results were ALR inh -11, AI-2 QS modul 25, CHT allo act inactive, PREPL inhibitor -9 and CHT inh inactive.
For COCCNC(=O)/C(C#N)=C/c1c(N2CCN(c3ccccc3)CC2)nc2ccccn2c1=O the results were AI-2 QS modul 23, CHT allo act inactive, PREPL inhibitor 14 and CHT inh inactive.
Cc1cc(NC(=O)CSc2nc3c(C)cccc3cc2C)no1 was read as ALR inh -1, AI-2 QS modul 10, CHT allo act inactive, PREPL inhibitor 9 and CHT inh inactive.
Screening Cc1cccc(NC(=O)COC(=O)c2cc(C)oc2C)c1 returned ALR inh -2, AI-2 QS modul -88*, CHT allo act inactive, PREPL inhibitor -11, CHT inh inactive, JMH597 growth 17, BB721 lum counter 95*, BB721 growth 18 and JMH597 AI-2 mod 97*.
Screening COc1ccc(Cc2nc(-c3ccccc3)no2)cc1 returned ALR inh 11, AI-2 QS modul -93*, CHT allo act inactive, PREPL inhibitor 4, CHT inh inactive, JMH597 growth 13, BB721 lum counter 98*, BB721 growth -44 and JMH597 AI-2 mod 98*.
Screening CN(C)S(=O)(=O)c1ccc(C(=O)Oc2ccccc2)cc1 returned ALR inh 2, AI-2 QS modul -80*, CHT allo act inactive, PREPL inhibitor -5, CHT inh inactive, JMH597 growth 11, BB721 lum counter 91*, BB721 growth 39 and JMH597 AI-2 mod 93*.
For c1ccc(N2OCC3Cn4c(nc5ccccc54)C32)cc1 (stereo not given) the results were ALR inh 4, AI-2 QS modul 10, CHT allo act inactive, PREPL inhibitor -32 and CHT inh inactive.
For O=C(Nc1ccc(Nc2ccccc2)cc1)c1cccc(F)c1 the results were ALR inh 7, AI-2 QS modul -77*, CHT allo act inactive, PREPL inhibitor 20, CHT inh inactive, JMH597 growth 13, BB721 lum counter 86*, BB721 growth 1 and JMH597 AI-2 mod 90*.
Screening Cc1ccc(NCc2nnc(SCC(N)=O)o2)c(C)c1 returned ALR inh 39, AI-2 QS modul 9, CHT allo act inactive, PREPL inhibitor 2 and CHT inh inactive.
`O=C1c2ccccc2-c2onc3ccc(N4CCCC4)c1c23` gave AI-2 QS modul 27.
c1ccc(Cc2ccc(OCCn3cncn3)cc2)cc1 was read as ALR inh 6, AI-2 QS modul inconclusive, CHT allo act inactive, PREPL inhibitor -9, CHT inh inactive, JMH597 growth 7, BB721 lum counter 89*, BB721 growth 10 and JMH597 AI-2 mod 93*.
`Clc1nc(-c2ccccc2)ncc1Oc1ccccc1` gave ALR inh 3, AI-2 QS modul -85*, CHT allo act inactive, PREPL inhibitor 2, CHT inh inactive, JMH597 growth 18, BB721 lum counter 97*, BB721 growth 22 and JMH597 AI-2 mod 98*.
Screening O=C(Nc1ccc(-c2noc(CCc3ccccc3)n2)cc1)c1ccco1 returned AI-2 QS modul -81*, CHT allo act inactive, PREPL inhibitor -36, CHT inh inactive, JMH597 growth 50, BB721 lum counter 91*, BB721 growth 93* and JMH597 AI-2 mod 93*.
Screening Cc1cc(C)cc(OCc2nc(-c3cccnc3)no2)c1 returned ALR inh 11, AI-2 QS modul -95*, CHT allo act inactive, PREPL inhibitor 9, CHT inh inactive, JMH597 growth 9, BB721 lum counter 99*, BB721 growth -2 and JMH597 AI-2 mod 99*.

From PubChem BioAssay
